# From PubChem
# SW480 rerep = A quantitative high throughput screen for small molecules that induce DNA re-replication in SW480 colon adenocarcinoma cells; SW480 DNA re-replication, Hoechst DNA content imaging, 48 h; Potency, µM (series often up to 46.1 µM), for the others: top-dose re-replication activation, actives largely listed as activators; 1.8% of 340,000 active; further: potency means the concentration at half of the fitted maximal effect; % of control where 0% means no effect; nearly all actives have a fitted effect of over 55% in size
#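 DNA re-replication was detected as more nuclei of elevated Hoechst intensity after 48 hr exposure to compound (23 nL pinned per well of 250 cells).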
# IL1B secr inh = qHTS for Inhibitors of Inflammasome Signaling: IL-1-beta AlphaLISA Primary Screen; THP-1 LPS/ATP IL-1B secretion, AlphaLISA, 16 h; active compounds read low; activity change, % at 57.5 µM; 4.7% of 360,000 active; in the data active means activity change below about -50%; inconclusive means mostly about -30% to -49%; further: on the % scale 0 is the no-effect control and ±100 the full control effect
#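 Secreted IL-1B measured by AlphaLISA bead assay after 16 h compound exposure of THP-1 cells; compounds (final up to 57.5 uM) added 1 h before LPS (250 ng/mL) and ATP (1.25 mM) stimulation; lower signal means less secretion.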
# MCF10A rereplic = A quantitative high throughput screen for small molecules that induce DNA re-replication in MCF 10a normal breast cells; 2.9% of 350,000 active; Potency, µM (highest dose often 46.1 µM), without a hit: at the top dose activity, positive = re-replication, most hits filed as activators; AID 624296, 2012; MCF 10A DNA re-replication, Hoechst nuclear intensity, 48 h; further: potency means the concentration at half of the fitted maximal effect; % of control where 0% means no effect; nearly all actives have a fitted effect of over 50% in size
# TDP1 cell noCPT = qHTS for Inhibitors of human tyrosyl-DNA phosphodiesterase 1 (TDP1): qHTS in cells in absence of CPT; 15% of 420,000 active; DT40 Tdp1-/- hTDP1 cells, no CPT, ATP luminescence, 48 h; Potency, µM (highest dose often 46.2 µM), without a hit: top-dose activity change, negative = growth inhibition, actives largely listed as inhibitors; further: potency means the concentration at half of the fitted maximal effect; on the % scale 0 is the no-effect control and ±100 the full control effect; nearly all actives have a fitted effect of over 55% in size
#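 Growth kinetics read by CellTiter-Glo luminescence after ≥48 hr at 37 °C. Cells: DT40 Tdp1-/- stably carrying human TDP1, 400 per well, compound exposure in the absence of CPT (DMSO vehicle).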
# BCR signal inh = qHTS Assay to Find Inhibitors of Chronic Active B-Cell Receptor Signaling. Potency, µM (doses to about 46.1 µM), for inactives: top-dose activity change, negative = inhibition, actives largely listed as inhibitors. ABC-DLBCL IkBa-CBG/CBR reporter, luminescence ratio, 4 h. AID 493014, 2011. 0.05% of 340,000 active; active means well fitted inhibition curve with a large enough effect in the signal ratio, with a control signal flat, not every such curve was filed as active; inconclusive means small, poorly fitted or top-dose-only effect, or effect the other way, or a change in a side signal; the % refers to the signal ratio;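 further: potency means the concentration at half of the fitted maximal effect; plate controls were basal doxycycline-induced cells for no effect and cells given 10 µM MG132 for full effect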
#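 Cell line TMD8 (human ABC DLBCL), stably expressing tet-inducible CBG68-IkBa fusion and CBR; IMDM/0.5% FBS; cpd up to 46 uM; dox induction, 4 h, 37C/5% CO2; dual luminescence; green/red ratio; MG132 control.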
# TDP1 cell CPT = qHTS for Inhibitors of human tyrosyl-DNA phosphodiesterase 1 (TDP1): qHTS in cells in presence of CPT | chicken DT40 Tdp1-/-;hTDP1 cells + 20 nM CPT, ATP luminescence, 48 h | Potency, µM (doses to about 46.2 µM), for inactives: at the top dose activity change, negative = growth inhibition, usual class: inhibitors | 12% of 420,000 active | AID 686979, 2013; further: potency means the concentration at half of the fitted maximal effect; on the % scale 0 is the no-effect control and ±100 the full control effect; nearly all actives have a fitted effect of over 55% in size
#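 Chicken DT40 Tdp1-/- cells stably complemented with human TDP1 were seeded at 400 cells/well in medium containing 20 nM camptothecin, exposed to pin-transferred compounds, and grown at 37 °C for at least 48 hr. Viability was read as ATP luminescence.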
# Active calls of the source: *; ? = inconclusive; / = no result given; ! = not active in a repeat; [ ] = remark or other dose. The list is not random: actives were taken first. Their share in the collection is about 19%. Unless noted, the call rests on the fitted dose curve; in most records, active means well fitted curve in the direction sought with a large enough effect; inconclusive means small, poorly fitted or top-dose-only effect, or another doubt; inactive means no such curve, though single readings can be large; an effect the other way counts as inactive or inconclusive.
SMILES,SW480 rerep,IL1B secr inh,MCF10A rereplic,TDP1 cell noCPT,BCR signal inh,TDP1 cell CPT
CCCC(=O)Nc1nc(-c2ccc(OC)cc2)cs1,0%[9.22 µM],-18,-9%,?,?,?
O=C1O[C@@H]([C@H](O)CO)C(O)=C1O,11%,-2,-2%,?,/,21µM*
Cc1nc2ccccc2c(=O)n1NC(=O)c1c(O)c2ccccc2n(C)c1=O,/,/,/,/,4%,/
O=C(Nc1cccc2c1C(=O)NC2=O)c1ccccc1[N+](=O)[O-],21µM*,-14,18%,1%,-11%,-23%
COC(=O)Cc1ccc(NC(=S)NCc2ccccc2Cl)cc1,7%,15,18%,-37%,?,?
COCCNC(=S)NN=C1CCCCCC1,?,7,8.2µM*,23%,?,?
CN(C)c1ccc(NC(=O)c2ccc(COc3cccc(Cl)c3)o2)cc1,-3%,-14,?,?,-28%,21µM*
O=C(COC(=O)c1cc([N+](=O)[O-])ccc1N1CCOCC1)Nc1cccc(F)c1,-11%,49,-16%,10%,?,-29%
CC1CCN(C(C)C(=O)Nc2ccccc2-c2ccccc2)CC1 (configuration not stated),0%,0,27%,?,14%,?
COc1ccc(Nc2nc(S(=O)(=O)c3ccc(C)cc3)c(Cl)s2)cc1,-2%,-91*,?,?,?,?
O=C(NCc1ccco1)C(Cc1ccccc1)N1C(=O)c2ccccc2C1=O (configuration not stated),6%,25,5%,-20%,17%,21µM*
CCNC(=S)N(CCc1c(C)[nH]c2ccc(C)cc12)Cc1cccs1,4%,-53*,?,?,?,?
COc1ccc(/C=C/C(=O)NCc2ccc(F)cc2)cc1S(=O)(=O)N1CCOCC1,?,27,-11%,-22%,0%,-2%
Cc1cc(N2CCN(S(=O)(=O)c3ccc(Cl)c(Cl)c3)CC2)c2ccccc2n1,7%,-12,?,16µM*,?,?
O=C(Nc1cc(Cl)ccc1-n1cncn1)c1cc(F)c(F)c(F)c1F,3%,-93*,4%,-29%,?,0%
Cc1cccc(NC(=O)C(=O)NCC2CCCN2S(=O)(=O)c2ccccc2)c1 (configuration not stated),-5%,6,21%,10µM*,?,15µM*
COC(=O)c1ccccc1NC(=O)CCC(=O)N1CCSc2ccccc21,0%,18,1%,-21%,0%,-8%
Cc1ccc(C(=O)NCCOc2cccc(C)c2)cc1,-3%,-20,0%,-6%,3%,1%
S=c1[nH]nc(-c2ccc(Br)cc2)n1Cc1ccccc1,-12%,13,-1%,?,0%,?
CN(C)CCCNS(=O)(=O)c1ccc(N2CCN(Cc3ccc4c(c3)OCO4)CC2)c([N+](=O)[O-])c1,?,-70*,14%,21µM*,?,23µM*
c1ccc(Nc2ncnc3c2oc2ccccc23)cc1,1%,-1,25%,?,/,10µM*
COc1ccc(N2C(=O)CC(Sc3n[nH]c(-c4ccccc4)n3)C2=O)cc1 (configuration not stated),4%,2,27%,1.2µM*,0%,0.46µM*
Cc1cc(C)cc(NC(=O)c2cc(S(=O)(=O)NCCC3=CCCCC3)ccc2F)c1,/,/,/,?,12%,?
CCN(Cc1cccc(F)c1)C(=O)c1ccc2ccccc2n1,8%,44,2%,?,-1%,-29%
Cc1cccc(N2CCN(C(=O)c3ccncc3)CC2)c1C,12µM*,60,?,21µM*,3%,21µM*
SMILES,SW480 rerep,IL1B secr inh,MCF10A rereplic,TDP1 cell noCPT,BCR signal inh,TDP1 cell CPT
CC1(C)OC(=O)C2=C(CC(CCc3ccccc3)OC2c2ccccc2)O1 (configuration not stated),/,26,/,21µM*,/,13µM*
C[C@@H]1CN([C@H](C)CO)C(=O)c2c(c3ccccc3n2C)-c2ccccc2CO[C@@H]1CN(C)S(=O)(=O)c1cccs1,/,12,/,21µM*,/,?
COc1ccc(-c2nc3cnc(Oc4cccc(Cl)c4)nc3n(C[C@H]3CCCO3)c2=O)cc1,/,/,/,-9%,/,-12%
CCCOc1ccc(C(=O)Nc2cc3c(cc2N2CCOCC2)n(C)c(=O)n3C)cc1,/,/,/,3%,/,-9%
Cc1cccc(NC(=O)CSc2nc(=O)n(CCCN3CCOCC3)c3c2CCCC3)c1,-3%,-26,12%,-2%,-11%,0%
COc1cc(/C=N/NC(=O)c2cc3ccccc3[nH]2)ccc1O,4%,-7,3%,-2%,?,4%
COc1ccc(CN(C)C(=O)c2cccc(C(=O)N(C)Cc3ccc(OC)cc3)c2)cc1,-8%,1,-20%,?,-17%,?
COc1ccc(-c2c(-c3ccc4c(c3)OCO4)noc2C)cn1,-6%,-3,34%,11µM*!,1%,?
OCCN(CCO)c1nc(-c2ccccc2)nc2c1oc1ccccc12,-5%,-25,-3%,?,?,16µM*
CCOc1ccccc1NC(=O)CSC1=Nc2ccccc2C2=NC(CC(=O)NC3CCCCC3)C(=O)N12 (configuration not stated),/,/,/,21µM*,/,21µM*
